An excerpt weighted towards active compounds, which were near 21% of everything screened.
Pf growth 96h: Primary qHTS for delayed death inhibitors of the malarial parasite plastid, 96 hour incubation. P. falciparum luciferase reporter growth, 96 h. Potency, µM (titrated, usually from 28.7 µM), inactives show at the top dose activity change, negative = inhibition, most hits filed as inhibitors. 320,000 compounds, 6.9% hits; further: potency means the concentration at half of the fitted maximal effect; on the % scale 0 is the no-effect control and ±100 the full control effect
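96 h incubation, 37 C, 5% CO2, of luciferase-reporter P. falciparum-infected RBCs (2% hematocrit, 0.05% parasitemia final) with test compounds; endpoint luminescence.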
CHX counter: Cycloheximide Counterscreen for Small Molecule Inhibitors of Shiga Toxin. cell reporter, cycloheximide protein synthesis inhibition counterscreen. max response, %. 300,000 compounds, 12% hits. AID 2314, 2010; in the data active means max response mostly above about 13%, no sharp cut-off; inactive means mostly below about 14%; further: read at 38.3 µM for the half of the compounds with a filed dose; 0% is about no effect
HCV inh: qHTS Assay for Inhibitors of Hepatitis C Virus (HCV); Huh7.5.1 HCVcc-Cre infection, luciferase reporter, 44 h; Potency, µM (top dose mostly 41.8 µM), without a hit: at the top dose activity change, negative = inhibition, most hits filed as inhibitors; 340,000 compounds, 3.4% hits; AID 651820, 2012; further: potency means the concentration at half of the fitted maximal effect; on the % scale 0 is the no-effect control and ±100 the full control effect
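1,000 cells/well; 4 h culture; + compound; + HCVcc-Cre (~0.5 moi); 44 h; luciferase substrate, RT 15 min; read 15 sec.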
Shiga toxin inh: A qHTS for Small Molecule Inhibitors of Shiga Toxin; inhibition, % at 38.7 µM; 290,000 compounds, 9.2% hits; Vero cells, Shiga toxin protein synthesis inhibition reporter; AID 2315, 2010; in the data active means inhibition mostly above about 28%, no sharp cut-off; inactive means mostly below about 43%; further: 0% is about no effect
HCMV antiviral: qHTS Assay for inhibitors of the human cytomegalovirus (HCMV); HFF cells, HCMV-luciferase reporter, 72 h; active compounds read low; activity change, negative = inhibition, % at 57.5 µM; 410,000 compounds, 4.5% hits; AID 1259415, 2018; in the data active means activity change below about -60%; inconclusive means no clear call, values can overlap the other calls; inactive means above about -39%; further: on the % scale 0 is the no-effect control and ±100 the full control effect
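Inhibition of viral replication was scored as loss of reporter luminescence in HFFs infected with HCMV-luciferase (MOI 1 PFU/cell) for 72 h; compounds tested at 2 doses, normalized to buffer and Salinomycin controls.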
Pf growth 48h: Primary qHTS for delayed death inhibitors of the malarial parasite plastid, 48 hour incubation; P. falciparum luciferase growth in erythrocytes, 48 h; Potency, µM (top dose mostly 28.7 µM), inactives show at the top dose activity change, negative = inhibition, most hits filed as inhibitors; 310,000 compounds, 5.9% hits; further: potency means the concentration at half of the fitted maximal effect; on the % scale 0 is the no-effect control and ±100 the full control effect
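Read-out is firefly luciferase luminescence from an integrated reporter in P. falciparum, so falling signal marks reduced parasite growth. Infected erythrocytes were at 2% hematocrit and 0.1% parasitemia (final) in Albumax-supplemented RPMI 1640.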
Active calls of the source: *; ? = inconclusive; · = not tested or not shown; [ ] = remark or other dose. Unless noted, the call rests on the fitted dose curve; in most records, active means well fitted inhibition curve with a large enough effect; inconclusive means small, poorly fitted or top-dose-only effect, or another doubt; inactive means no such curve, though single readings can be large or run the other way.

SMILES | Pf growth 96h | CHX counter | HCV inh | Shiga toxin inh | HCMV antiviral | Pf growth 48h
Cc1cc(C)n(C(=O)CCC2COc3ccccc3O2)n1 (stereo unspecified) | ? | 10.6* | -8.6% | 35.3 | 27.5 | 33.9%
Cc1ccc(C)c(N2CCN(S(=O)(=O)c3ccc4c(c3)CCCN4C(=O)C3CCC3)CC2)c1 | · | · | · | · | -8.7 | ·
CCOC(=O)Nc1ccc2nc(N3CCCCCC3)sc2c1 | 164.4% | 34.3* | ? | 125.6* | -34.9 | 111.1%
COc1ccc(Nc2oc(COc3cccc(C)c3)nc2C#N)cc1 | -0.8%[5.75 µM] | 60.4* | ? | 76.3* | -31.2 | ?
O=C(c1ccco1)N1CCN(C(c2ccc(F)cc2)c2nnnn2Cc2cccs2)CC1 (stereo unspecified) | 0.928µM* | 15.3 | 0.5% | -12.1 | -1.1 | ?
CCN(CC)S(=O)(=O)c1ccc(NC(=O)c2cnccn2)cc1 | -8.5% | -0.8 | 4.4% | -3.5 | 2.7 | 5.5%
C[n+]1cc(-c2ccccc2)n2c1CCCCC2 | 1.65µM* | 3.0 | 23.5% | -9.6 | · | ?
CCOC(=O)c1c(-c2ccccc2)[nH]c2ccc(C)cc12 | · | · | · | · | -15.5 | ·
O=C1C(C=NCc2ccccn2)=C(O)c2ccccc21 | 3.0% | 58.8* | 2.1% | 136.3* | -37.9 | 184.1%
COc1cccc(C2=NN(C(=O)c3cccs3)C(O)(C(F)(F)F)C2)c1 (stereo unspecified) | -10.4% | 13.1 | ? | 4.2 | 38.9 | 3.7µM*
CSCCC(NC(=O)c1ccccc1Cl)C(=O)NC1CCN(Cc2ccccc2)CC1 (stereo unspecified) | -21.0% | 4.9 | -1.2% | -3.7 | 2.0 | 50.3%
CN(Cc1ccc(-n2cccn2)cc1)C(=O)c1cnn2c1NC(c1ccco1)CC2C(F)(F)F (stereo unspecified) | ? | 7.5 | 11.2µM* | 12.3 | 27.6 | ?
COc1ccc(-n2sc3ccc(F)cc3c2=O)cc1 | 144.2% | · | 2.82µM* | · | -5.1 | 4.15µM*
Cn1ccnc1SCC(=O)Nc1ccc2c(c1)COC2=O | · | 14.5 | -5.4% | 52.0* | 48.1 | 9.7%
CC(=O)c1ccc(OCc2cc(C(=O)N(C)Cc3ccon3)no2)cc1 | 6.7% | 16.8 | · | 15.3 | 4.4 | 12.5%
COc1ccc(/C=N/NC(=O)CC(=O)NC2CCCCC2)cc1 | 95.3% | 3.3 | 9.5% | 1.5 | 5.7 | 20.1%
COC(=O)C(O)(c1ccc(N(C)C(=O)OC(C)C)cc1)C(F)(F)F (stereo unspecified) | 6.4% | 9.7 | 10.4% | 5.6 | -12.2 | ·
CCOC(=O)N1CCC(NS(=O)(=O)c2cc3c(cc2Cl)NC(=O)CO3)CC1 | 0.208µM* | -3.2 | -20.6% | -7.4 | 17.5 | ?
CCOc1ccc(Nc2oc(-c3ccco3)nc2C#N)cc1 | ? | 33.1* | -5.5% | 33.9 | -5.7 | -14.9%
Cc1cc(S(=O)(=O)Nc2cc3c(cc2N2CCOCC2)n(C)c(=O)n3C)ccc1F | · | · | · | · | 28.7 | ·
C[C@@H]1CN([C@@H](C)CO)C(=O)CCCn2cc(nn2)CO[C@H]1CN(C)C(=O)Nc1ccc2c(c1)OCO2 | · | · | · | · | -11.0 | ·
COc1ccc(C)cc1S(=O)(=O)N(C)CC(=O)NC1CCCCC1 | · | -2.5 | 2.6% | -13.3 | -34.2 | 5.2%
Cc1cccc(C(=O)Nc2ccc3nc(SCC(=O)N4CCc5ccccc54)sc3c2)c1 | · | · | · | · | 45.4 | ·
O=C1CN(C(=O)COc2ccc([N+](=O)[O-])cc2Cl)c2ccccc2N1 | 10.4µM* | · | 14.5% | · | -34.2 | 2.94µM*
COC(=O)/C(=N/Nc1ccc(C)cc1)N1CCCc2ccccc21 | 11.7µM* | -2.4 | ? | -10.4 | ? | ?
SMILES | Pf growth 96h | CHX counter | HCV inh | Shiga toxin inh | HCMV antiviral | Pf growth 48h
Cc1cc(/C=N/NC(N)=S)c(O)c(/C=N/NC(N)=S)c1 | 11.7µM* | -0.5 | ? | -13.7 | -12.5 | 0.465µM*
COc1ccc(Cl)cc1NC(=O)c1c(NCc2sccc2C)sc2c1CCCC2 | · | 11.7 | · | 8.8 | 43.7 | ·
O=c1c2ccccc2nc(/C=C/c2ccc([N+](=O)[O-])o2)n1CCCO | 2.62µM* | 17.7* | 2.24µM* | 26.7 | -107.6* | ?
CCn1c(=O)c(C(=O)CN2CCN(S(=O)(=O)c3cc(C)ccc3C)CC2)c(N)n(Cc2ccccc2)c1=O | 13.1µM* | -6.5 | -7.0% | -3.5 | ? | ?
CS(=O)(=O)c1nc(S(=O)(=O)c2ccc(Cl)cc2)c(N2CCN(CCO)CC2)s1 | ? | -0.8 | -1.8% | 10.4 | -62.9* | -10.0%
CCOC(=O)c1cnn(-c2nc(-c3ccc(C)cc3)cs2)c1C(F)(F)F | 79.3% | -1.0 | -17.9% | 14.1 | 75.7 | 4.0%
CCOC(=O)C1=C(O)/C(=C/c2ccccn2)SC1=Nc1ccc(Cl)cc1 | 14.8% | -0.8 | ? | -10.6 | -11.3 | 9.28µM*
COc1ccc(C(=O)/C=C/N(C)C)cc1 | 2.5% | 20.1* | 13.3% | -23.9 | 8.7 | -10.6%
N#C/C(=C/c1ccc(N2CCCCC2)o1)C(=O)Nc1ccc(Cl)cc1 | 63.6% | 34.5* | ? | 75.6* | 24.4 | 86.7%
Cc1ccc(S(=O)(=O)Cn2nnnc2C(c2ccccc2)N2CCN(c3ccccc3)CC2)cc1 (stereo unspecified) | ? | -3.5 | -17.9% | -2.7 | 4.4 | 13.1µM*
CCCn1nnnc1COc1ccc(C(N)=O)cc1 | 28.2% | -4.9 | 13.4% | -5.9 | -26.9 | 19.6%
CCC1=Nc2ccccc2NC2=C1C(=O)CCC2 | -16.9% | 29.8* | 3.1% | 77.3* | 236.1 | -8.7%
CCCNC(=O)CCc1cc(C(C)(C)C)c(O)c(C(C)(C)C)c1 | ? | 1.4 | ? | -9.9 | ? | ?
COc1ccc(CNC(=O)CCc2c(C)c3cc4c(C)coc4cc3oc2=O)cc1 | · | · | · | · | -9.7 | ·
O=C(CCC1COc2ccccc2O1)NC1CCCCC1 (stereo unspecified) | 119.4% | 35.8* | ? | 27.3 | 14.8 | ·
Cc1cccc(NC(=O)NCCN2C(=O)C3C4C=CC(C4)C3C2=O)c1 (stereo unspecified) | 11.7µM* | 16.6 | 11.6% | 40.8 | 81.1 | ·
COc1ccc(F)cc1S(=O)(=O)Nc1ccncc1 | -21.3% | -1.8 | 7.4% | · | -0.1 | -7.4%
CC(NC(=O)Cn1c(NCCO)nc2ccccc21)C1CC2CCC1C2 (stereo unspecified) | ? | -2.5 | -15.3% | 20.2 | -14.8 | ?
CCC(=O)N1CCc2cc(S(=O)(=O)CCC(=O)N3CCN(c4ccccc4)CC3)ccc21 | 9.3% | 5.4 | 3.1% | -1.4 | 0.0 | ?
Cc1cccc(C(=O)N(c2ccccn2)C(C)c2ccco2)c1 (stereo unspecified) | 6.3% | 1.9 | 8.3% | -4.5 | 30.8 | -4.5%

Screening data as filed in PubChem.
